Our source for the outcome values is PubChem BioAssay AID720724 (Broad Institute, 2013).

Each structure is given as a SMILES string. Potency and affinity values are given separately. The source made the active and inactive calls.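 Rule for the calls: active = signal falls with a fitted half-maximal dose at most twice the top dose, in every run; inconclusive = steady partial drop, poor fit, or runs disagree; inactive = flat, rising or too weak in every run.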

The nature of the assay: inhibitors of control Renilla luciferase reporter, dose response, counter-screen for Shn3 3'UTR targeting project, Clone20-Shn3RL cells, dual-Glo, cherry-pick, set 2 (AID 720724). On the technique in general: Reporter assays use an easily measured gene product as a stand-in for the process of interest.

On to `O=C(O)c1cccc(COc2ccccc2Cl)c1`, for which the compound was called inactive. On to `Cc1ccccc1OCCOC(=O)c1cc(S(=O)(=O)N2CCCCC2)ccc1N1CCOCC1`, for which the compound was called inactive. Take `CCCCN1CC(COCc2ccccc2)Oc2cccc(Oc3ccc(C(C)C)cc3)c2S1(=O)=O` (stereo not given): the outcome was inactive. Turning to `O=C(Nc1ccc(N2CCOCC2)cc1)c1ccc(Cl)c(S(=O)(=O)N2CCCC2)c1`, the call was inactive. For `CCCCOCCCNc1ncnc2c1[nH]c1ccccc12`, the result was inactive. The result for `CCn1c(CNC(=O)c2cc(OC)c(OC)c(OC)c2)cc2cc(C)ccc21` reads “inactive”; that for `OCCCNc1nccc(-c2cc(Nc3cccc(Cl)c3)ncn2)n1`, “inactive”; that for `CCOC(=O)N1CCN(c2ccc(S(=O)(=O)N(Cc3ccccc3)Cc3ccccc3)cn2)CC1`, “inactive”.

On to `Cc1cccc(-c2noc(CN(C(=O)C(c3ccccc3)c3ccccc3)C(C)C)n2)c1`, for which the outcome was inactive.

`Cc1cccc(NS(=O)(=O)c2ccc(C3CCCCC3)cc2)c1`: the result was inactive. As for `O=C(NCCc1ccccc1)c1ccc2c(c1)OCCO2`, the result was inactive. The result for `COc1ccc(-n2ncc3c(N4CCCCC4)ncnc32)cc1` reads “inactive”; that for `O=C(Nc1nc(-c2ccccc2)cs1)C1CCCCN1S(=O)(=O)c1ccccc1` (stereo not given), “inactive”; that for `CCOC(=O)Cn1c(S(=O)(=O)Cc2ccccc2Cl)nc(-c2ccccc2)c1-c1ccccc1`, “inactive”. For the compound `O=C(CSc1nnc(-c2cccnc2)s1)Nc1ccnc2ccccc12`, the call was inactive. The value for `Oc1ccc(-c2n[nH]c(C(F)(F)F)c2-c2ccccc2)c(O)c1` was “inactive”; that for `COc1cccc(-n2c(C)nc3c(cnn3-c3ccc(Cl)cc3)c2=O)c1` was “inactive”; that for `COc1ccc(C(=O)Nc2nc3ccccc3s2)c(OC)c1` was “inactive”. The value for `COc1ccc(CNC(=O)C(c2ccc(C)cc2)N(Cc2cccs2)C(=O)c2ccc3c(c2)OCCO3)cc1` (stereo not given) was “inactive”. With `CC(C)[C@H](NC(=O)OC(C)(C)C)c1nnc(S(=O)(=O)Cc2c(F)cccc2Cl)o1`, the compound was called inactive. Consider `Cn1nc(CC(=O)Nc2ccc3c(c2)OCCO3)c2ccccc2c1=O`, for which the result was inactive.

Turning to `CCCn1c(C)cc(C(=O)CN2C(=O)c3ccccc3S2(=O)=O)c1C`, the result was inactive.

For `O=C(CN1C(=O)c2ccccc2S1(=O)=O)c1ccc(Cl)cc1Cl`, the compound was called inactive. With `Cc1cc(C(=O)COC(=O)c2ccccc2O)c(C)n1Cc1cccs1`, the call was inactive.

For the compound `CC(C)(C)C(=O)Nc1cc2nn(-c3ccccc3)nc2cc1Cl`, the compound was classed as inactive. As for `Cc1ccc(-c2nc3ncccc3o2)cc1NC(=O)c1sc2ccccc2c1Cl`, the result was inactive. With `COc1ccccc1N1CCN(c2ncc(C(=O)N3CCN(c4cccc(Cl)c4)CC3)c3ccccc23)CC1`, the outcome was inactive. `Cc1ccc2c(c1)nnn2C1CCN(S(=O)(=O)c2ccc(C(=O)N3C(C)CCCC3C)cc2)CC1` (stereo not given): the result was inactive. With `COc1ccc(CC(=O)Nc2ccncc2Cl)cc1`, the outcome was inactive.

Consider `COc1ccc(NS(=O)(=O)c2ccc(OC)c(N(C)S(=O)(=O)c3ccc(Cl)cc3)c2)cc1`, for which the call was inactive. `CCn1c(C)cc(C(=O)COC(=O)c2ccccc2[N+](=O)[O-])c1C`: the compound was called inactive. The result for `CC(C)(C)C(=O)Nc1ccc(NC(=O)c2ccco2)nc1` reads “inactive”. As to `CCN(CC)Cc1c(O)ccc2c1O/C(=C\C=C\c1ccccc1)C2=O`, the outcome was inactive. Turning to `Cc1onc(-c2ccccc2Cl)c1C(=O)N(C)C1CCCCC1`, the outcome was inactive. On to `Cc1ccc(C(=O)Nc2cnc3ccccc3c2)cc1`, for which the outcome was inactive.
